Bioassay records (PubChem BioAssay)
An excerpt weighted towards active compounds, which were near 22% of everything screened.
CYP2C19 inhib = human CYP2C19 inhibition; P33261; AID 778; 96,000 compounds, 21% hits; inhibition, % at 5 µM; CYP2C19 Supersomes, luciferin-H EGE luminescence, 30 min;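 active means CYP2C19 inhibition above a set limit at 5 µM in the primary screen, cut at about 50% in these data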
Target sequence (P33261 whole entry, looked up): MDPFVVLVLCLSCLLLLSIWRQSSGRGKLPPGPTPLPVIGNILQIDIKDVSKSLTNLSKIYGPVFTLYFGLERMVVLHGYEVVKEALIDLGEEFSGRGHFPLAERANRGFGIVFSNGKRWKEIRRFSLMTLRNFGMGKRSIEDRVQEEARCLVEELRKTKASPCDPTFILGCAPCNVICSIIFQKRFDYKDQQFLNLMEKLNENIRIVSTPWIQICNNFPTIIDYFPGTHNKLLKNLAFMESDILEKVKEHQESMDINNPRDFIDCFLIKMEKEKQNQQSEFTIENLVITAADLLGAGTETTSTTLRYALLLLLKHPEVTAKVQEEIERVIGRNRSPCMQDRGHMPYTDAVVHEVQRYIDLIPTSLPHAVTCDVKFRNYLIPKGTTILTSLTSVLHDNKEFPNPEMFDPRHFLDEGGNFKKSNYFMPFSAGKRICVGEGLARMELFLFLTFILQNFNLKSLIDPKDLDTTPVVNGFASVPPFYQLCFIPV
CYP2C9 activ = activators of human CYP2C9; P11712; recombinant CYP2C9, luciferin-H conversion, luminescence; hits give high values; factor 1 = untreated enzyme, 0 = blocked; activation factor at 5 µM; 96,000 compounds, 1.4% hits; AID 1024;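 active means activation factor of 2 or more for CYP2C9 at a 5 µM dose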
CYP2C9 inh = human CYP2C9 inhibition. CYP2C9 Supersomes, luciferin-H conversion, luminescence. P11712. inhibition, % at 5 µM. 96,000 compounds, 20% hits;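 active means blocking of liver enzyme CYP2C9 beyond about 50% at 5 µM, limit read from the data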
Measles CPE = protection of cells from measles virus; 140,000 compounds, 1.5% hits; protection (pct of control), % at 4 µM; Measles virus-infected cells, CPE protection, absorbance; AID 841; in the data active means protection mostly above about 24%, no sharp cut-off; inactive means mostly below about 26%
CYP2C19 activ = increases human CYP2C19 enzyme activity | AID 1025 | activation factor at 5 µM | recombinant CYP2C19, luciferin-H EGE luminescence; hits give high values; 0 = fully inhibited enzyme, 1 = untreated enzyme | P33261 | 96,000 tested, under 10 active;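 active means activation factor of at least 2 at 5 µM in the primary screen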
Numbers stand for hits; 0 = inactive; - = no result given.

SMILES	CYP2C19 inhib	CYP2C9 activ	CYP2C9 inh	Measles CPE	CYP2C19 activ
COc1ccc(C2N(c3ccc(OC)cc3)C(=S)N3CCCN23)cc1 (configuration not stated)	-	-	-	0	-
CCN(CC)S(=O)(=O)c1ccc2oc(SCc3ccc(F)cc3)nc2c1	0	0	69	0	0
CC(C)(C)C(=O)Cn1ncc(NC2CC2)c(Br)c1=O	62	0	0	0	0
CC1=C(C)CS(=O)N(S(=O)(=O)c2ccc(Cl)cc2)C1 (configuration not stated)	0	0	0	0	0
CSC1=NCCN1C(=O)c1c(-c2ccccc2Cl)noc1C	71	0	0	0	0
CCOC(=O)CNc1nc(OCC#N)nc(N2CCOCC2)n1	0	0	0	0	0
O=C(c1ccc2snnc2c1)N1CCN(c2ccccn2)CC1	71	0	0	0	0
CCOc1cccc(C=Nc2cc(C)cc(C)c2O)c1O	0	0	0	-	0
CC(=O)c1ccccc1NS(=O)(=O)c1c(C)nn(-c2ccccc2)c1C	99	0	51	0	0
O=C(NC1CCCCC1)c1ccc(S(=O)(=O)NCc2ccco2)cc1	0	0	0	0	0
COc1ccc(-c2c(C)n([O-])c(C)c(-c3ccccc3)[n+]2=O)cc1OC	0	0	0	89	0
Cc1cc(C)c2nc(N3CCCN(C(=O)c4ccco4)CC3)c(C#N)cc2c1	73.3	0	86.9	0	0
CCc1cccc2c(C(=O)COC(=O)c3c(C)noc3C)c[nH]c12	0	0	0	0	0
COC(=O)C1C(O)=CC(=O)CC1C (configuration not stated)	-	-	-	0	-
O=C(NCc1ccc2c(c1)OCO2)C1CC(=O)N(c2ccc(O)cc2)C1 (configuration not stated)	0	2.1	0	0	0
CC1(C)NC(=O)N(CCOCCOc2cccc(Oc3ccccc3)c2)C1=O	96	0	84	0	0
Cc1cc(C(C#N)c2cccc(Cl)c2)n2ncnc2n1 (configuration not stated)	0	0	0	0	0
COC(=O)C(C)Oc1ccc(-c2nccc(-c3cccs3)n2)cc1 (configuration not stated)	0	0	65	0	0
CCOc1ccc(N(C(C)C(=O)NC2CCCCCC2)S(C)(=O)=O)cc1 (configuration not stated)	0	0	0	0	0
Nc1ccc(CN2CCCCCC2)cc1	-	-	-	0	-
Cc1ccc(C)n1-c1ccc(C(=O)NCC2CCCO2)cc1 (configuration not stated)	58	0	0	0	0
COc1cccc(C(=O)N2CCN=C2SCc2cccnc2)c1OC	86	0	0	0	0
CCOC(=O)Cn1nnnc1CN(Cc1cccs1)Cc1cc2cc(C)ccc2[nH]c1=O	65.3	0	0	0	0
COC(=O)c1cccc(NC(=O)Cn2cnc3ccccc3c2=O)c1	75	0	98	0	0
Cc1ccc(-c2nnc(SCC(=O)Nc3ccccc3N3CCOCC3)o2)cc1	0	0	0	0	0
SMILES	CYP2C19 inhib	CYP2C9 activ	CYP2C9 inh	Measles CPE	CYP2C19 activ
Cc1ccc(S(=O)(=O)N2CCCC2C(=O)N2CCCCCC2)cc1 (configuration not stated)	0	2.7	0	0	0
C=CCOC(=O)CCC(=O)Nc1cccc2ccccc12	80	0	0	0	0
COc1ccc(CCNC(=O)CCn2c(SCC#N)nc3ccccc3c2=O)cc1OC	0	0	60	0	0
COc1ccc(Cn2c(=O)[nH]c3cc(C(=O)N4CCN(Cc5ccccc5)CC4)ccc3c2=O)cc1	63.7	0	75.4	0	0
CCC(=O)Nc1ccc(C(=O)c2ccccc2)cc1	0	2	0	0	0
CCN1CCN(C(=O)C2(NC(=O)Nc3ccccc3Cl)CCCCC2)CC1	-	-	-	49	-
Cn1c(SCC(=O)NCc2ccc(F)cc2)nc2ccccc21	0	3.1	0	0	0
COc1ccc(CCNC(=O)CSc2nc(C)cs2)cc1	-	-	-	0	-
CN(c1cccc(NC(=O)c2ccc(Cl)c(S(=O)(=O)Nc3ccccc3)c2)c1)S(C)(=O)=O	84.6	0	97.0	0	0
O=C(CSc1nc2ccccc2n1CC(=O)NCc1ccccc1)NCc1ccco1	79.1	0	81.8	0	0
O=S(=O)(CCSc1nc2ccccc2o1)c1nc2ccccc2s1	82	0	89	0	0
CN(C)S(=O)(=O)c1ccc(C(=O)N2CCN=C2SCc2cccnc2)cc1	0	0	0	0	0
COc1ccc(Br)c2oc(SC)cc(=O)c12	-	-	-	0	-
COc1ccc(NC(=O)/C(Cl)=C(/Cl)S(=O)Cc2ccccc2)cn1 (configuration not stated)	51	0	92	0	0
O=C1c2ccccc2C(=O)N1c1ncccn1	0	0	0	0	0
COc1ccc(C)cc1S(=O)(=O)N(CC(=O)NCc1ccc(Cl)cc1)Cc1ccccc1	72	0	89	0	0
Cn1c(CCCNC(=O)c2cccs2)nc2ccccc21	0	0	0	0	0
O=C1c2ccccc2C(=O)N1Cc1nc2ccccc2c(=O)n1CCCN1CCOCC1	0	0	0	0	0
COc1ccccc1NC(=O)CN1CCN(CC(=O)Nc2ccc(F)cc2)CC1	88	0	0	0	0
Cn1c(SCc2nc(-c3ccccc3)no2)nnc1-c1ccco1	0	0	0	0	0
Cc1ccccc1NC(=O)c1ccc(C)c(S(=O)(=O)Nc2ccccn2)c1	0	0	0	0	0
COc1ccc(CCNC(=O)C(C)Sc2ccc(C)cc2)cc1OC (configuration not stated)	-	-	-	0	-
O=Cc1cn(CC(=O)N2CCCc3ccccc32)c2ccccc12	-	-	-	0	-
Cc1nc2cc(Cl)c(Cl)cc2nc1C	0	0	0	0	0
Cn1c(C(=O)N2CCCC(C(=O)NCCCSC3CCCCC3)C2)cc2sccc21 (configuration not stated)	0	0	81.6	0	0
SMILES	CYP2C19 inhib	CYP2C9 activ	CYP2C9 inh	Measles CPE	CYP2C19 activ
Cc1nc(NC(=O)c2ccccc2)sc1-c1csc(Nc2cccc(Cl)c2)n1	0	0	0	0	0
CCOC(=O)C1C(c2cc(OC)c(OC)c(OC)c2)NC(=S)NC1(O)C(F)(F)F (configuration not stated)	0	0	0	0	0
O=c1[nH]c(SCc2n[nH]c(=S)n2-c2ccccc2)nc2sc3c(c12)CCC3	0	0	72	0	0
Cc1cc2nc(C3CCN(Cc4nnnn4Cc4cccs4)CC3)[nH]c2cc1C	0	0	0	0	0
Cc1ccccc1NC(C)C(=O)N/N=C/c1ccccc1OCc1cccc(Br)c1 (configuration not stated)	0	0	76.4	0	0
CCN(CC)C(=O)C1CCC(CNS(=O)(=O)c2cccc3cccnc23)CC1 (configuration not stated)	0	0	0	0	0
O=C(COc1cccc2ccccc12)N1CCN(c2ccccc2)CC1	95	0	0	0	0
